Giardia killer – Giardia lamblia killing; AID 540267; Giardia lamblia trophozoite viability; activity change, % at 7.66 µM, hits read low; 340,000 tested, 0.15% active; in the data active = activity change below about -80%; inconclusive = between about -30% and that limit;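 also: parasites exposed to compound for two days anaerobically before the ATP read; % is scaled to controls: 0 for no effect and ±100 for the full control effect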
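ATP-content bioluminescence gauges trophozoite survival. Cells (100/well) receive compound and incubate anaerobically for 48 hrs at 37 deg C; detection reagent follows for 15-30 min at room temperature.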
Vif-APOBEC3F blk – blocks the Vif interaction with APOBEC3F. Potency, µM (highest dose often 46.1 µM), inactives show at the highest dose activity, negative = active. AID 602313. HeLa A3F-eYFP + Vif (tagged APOBEC3F with the HIV-1 protein that degrades it), YFP fluorescence increase. 390,000 tested, 0.2% active; also: potency is read from the fitted curve at half-maximal effect; % of control where 0% means no effect; nearly all actives have a fitted effect of over 65% in size
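Fluorescence increase (Ex 488/Em 500-530) after overnight compound treatment at 37 deg C flags inhibition of Vif-driven A3F-eYFP loss in stable HeLa A3F-eYFP/Vif cells seeded overnight beforehand.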
MCF10A rereplic – induces DNA re-replication in MCF 10a normal breast cells; 350,000 tested, 2.9% active; Potency, µM (top dose mostly 46.1 µM), for the others: at the highest dose activity, positive = re-replication, actives largely listed as activators; MCF 10A DNA re-replication, Hoechst nuclear intensity, 48 h; also: potency is read from the fitted curve at half-maximal effect; % of control where 0% means no effect; nearly all actives have a fitted effect of over 50% in size
SW480 rerep – inducers of DNA re-replication in SW480 colon cancer cells; SW480 DNA re-replication, Hoechst DNA content imaging, 48 h; 340,000 tested, 1.8% active; Potency, µM (highest dose often 46.1 µM), without a hit: top-dose re-replication activation, usual class: activators; also: potency is read from the fitted curve at half-maximal effect; % of control where 0% means no effect; nearly all actives have a fitted effect of over 55% in size
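Readout is total intensity of Hoechst-stained nuclei, excited at 405 nm and collected at 500-530 nm. Compound treatment lasted 48 hr at 37 C in 5% CO2 before staining.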
Vif-APOBEC3G blk – blocks the Vif interaction with human APOBEC3G. Q9HC16. HeLa A3G-eYFP + Vif (tagged APOBEC3G with the HIV-1 protein that degrades it), YFP fluorescence, overnight. Potency, µM (series often up to 46.1 µM), without a hit: at the top dose activity, negative = active, usual class: inhibitors. 410,000 tested, 0.076% active. AID 602310; also: potency is read from the fitted curve at half-maximal effect; % is scaled to controls: 0 for no effect and ±100 for the full control effect; nearly all actives have a fitted effect of over 60% in size
Target sequence (Q9HC16 whole entry, looked up): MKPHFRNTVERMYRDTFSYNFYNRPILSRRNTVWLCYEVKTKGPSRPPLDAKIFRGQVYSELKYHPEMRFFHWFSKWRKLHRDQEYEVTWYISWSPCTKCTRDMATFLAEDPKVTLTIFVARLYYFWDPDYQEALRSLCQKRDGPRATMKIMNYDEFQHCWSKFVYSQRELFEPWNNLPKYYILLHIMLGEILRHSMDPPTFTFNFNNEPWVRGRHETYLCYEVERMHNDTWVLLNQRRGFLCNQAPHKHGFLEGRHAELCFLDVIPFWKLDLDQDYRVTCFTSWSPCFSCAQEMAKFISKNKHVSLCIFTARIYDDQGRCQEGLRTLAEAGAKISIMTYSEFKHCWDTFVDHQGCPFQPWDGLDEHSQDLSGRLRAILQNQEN
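HeLa cells stably expressing Vif and C-terminally eYFP-tagged A3G, seeded overnight at 37 deg C, then exposed to compound by pintool overnight at 37 deg C. Rise in yellow fluorescence (Ex 488/Em 500-530, Acumen) marks blocked Vif-driven A3G degradation.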
IL1B secr inh – blocks inflammasome-driven IL-1 beta release. THP-1 LPS/ATP IL-1B secretion, AlphaLISA, 16 h; active compounds read low. activity change, % at 57.5 µM. 360,000 tested, 4.7% active. AID 743279; in the data active = activity change below about -50%; inconclusive = mostly about -30% to -49%; also: % is scaled to controls: 0 for no effect and ±100 for the full control effect
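THP-1 cells pretreated 1 hr with compounds (up to 57.5 uM final), then stimulated with LPS (250 ng/mL final) plus ATP (1.25 mM final); secreted IL-1B measured by AlphaLISA after 16 hr, decreased signal indicating inhibition.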
Numbers without * were called inactive; ? = inconclusive; nt = no result shown; [ ] = remark or other dose. An excerpt weighted towards active compounds, which were near 6.9% of everything screened. Unless noted, calls follow the shape of the dose curve; as a rule, active = well fitted curve in the direction sought with a large enough effect; inconclusive = small, poorly fitted or top-dose-only effect, or another doubt; inactive = no such curve, though single readings can be large; an effect the other way counts as inactive or inconclusive.

SMILES	Giardia killer	Vif-APOBEC3F blk	MCF10A rereplic	SW480 rerep	Vif-APOBEC3G blk	IL1B secr inh
CN(C)c1c(Br)cc(C=O)cc1Br	nt	nt	nt	nt	0%	nt
O=C(c1cnc2ccccc2n1)N1CCN(c2ccc(C(F)(F)F)cn2)CC1	9	3%	1%	0%	-5%	45
O=C(/C=C/c1ccccc1[N+](=O)[O-])NCCN1C(=O)S/C(=C\c2ccc(F)cc2)C1=O	-1	-5%	12%	-3%	-1%	33
N/C(=N\OC(=O)COc1ccc(Cl)cc1Cl)c1cccnc1	13	-11%	14%	13µM*	0%	15
O=C(Nc1ccc(-c2nc3ccccc3[nH]2)cc1)c1ccccc1NS(=O)(=O)c1ccc(F)cc1	-19	-2%	18µM*	?	-22%	0
O=C(Nc1ccc(Oc2ccc(NC(=O)Nc3ccccc3Cl)cc2)cc1)Nc1ccccc1Cl	-11	11µM*	?	12µM*	-2%	-8
CCN(CC)c1ccc(N)cc1	-7	-1%	?	?	-13%	-66*
COc1cc(/C=C2/C(=N)N3C(=NC2=O)SN=C3S(C)(=O)=O)ccc1OS(=O)(=O)c1ccc(C)cc1	-6	?	?	?	-24%	-4
CCCCNC(=O)CCCn1c(=O)c2ccccc2n(Cc2cccc(Cl)c2)c1=O	nt	3%	nt	nt	3%	nt
CCCCOc1ccc(C(=O)OC2CC(C)N(C)CC2C)cc1 (configuration not stated)	-6	-15%	?	?	0%	-54*
CN(N=Cc1ccc([N+](=O)[O-])cc1)c1ccccn1	nt	5%	nt	nt	-1%	-58*
CN(N=O)c1ccc(/C=C2\C=Cc3ccccc32)cc1	nt	nt	nt	nt	-2%	nt
CN(C)CCCN(C(=O)c1ccc([N+](=O)[O-])s1)c1nc2cc3c(cc2s1)OCCO3	4	-10%	-9%	?	-7%	-96*
CCc1ccc2nc(N(CCCN(C)C)C(=O)c3ccc(S(=O)(=O)N(C)C4CCCCC4)cc3)sc2c1	-6	?	18µM*	?	?	-61*
S=C(NCCN1CCOCC1)N/N=C/c1c2ccccc2cc2ccccc12	0	?	24%	-2%[9.22 µM]	1%	10
Cc1cc(N2CCCCC2)nc2ccc(NC(=O)/C=C/c3ccc(OCCC(C)C)cc3)cc12	nt	-9%	nt	nt	1%	nt
CCCOc1cccc(C2c3c(oc4ccc(F)cc4c3=O)C(=O)N2Cc2ccc3c(c2)OCO3)c1 (configuration not stated)	nt	4%	nt	nt	2%	nt
O=C(c1ccccc1)N(Cc1ccc(F)cc1)Cc1nc2ccccc2c(=O)[nH]1	-12	-3%	?	4.1µM*	-14%	21
O=C(Nc1ccc(C(=O)N2CCN(c3ccncc3)CC2)cc1)c1ccc(Br)o1	nt	nt	nt	nt	nt	-24
N/C(Cc1ccc([N+](=O)[O-])cc1)=N\OC(=O)c1cccc(Br)c1	?	?	?	12µM*	0%	-5
CCN(CC)CCn1c2c(c(SCC(=O)Nc3nc(C)cs3)nc1=O)CCC2	-3	5%	12%	-4%	7%	-69*
CCCCn1c(SCc2ccc(C(=O)OC)o2)nc2cc(S(N)(=O)=O)ccc21	16	-7%	-3%	0%	-1%	-78*
CN(CCc1ccccn1)S(=O)(=O)c1ccc(F)cc1	2	-5%	-17%	-2%	1%	15
O=C(NN=C1CCCCCC1)c1cc(-c2ccccc2)nc2ccccc12	24	4%	16µM*	5%	-13%	44
CC1CN(C)C(C)CC1OC(=O)C(c1ccccc1)c1ccccc1 (configuration not stated)	-15	-9%	?	-4%	1%	?
COc1ccc(C)cc1NC(=O)Nc1nnc(N2CCCCC2)s1	nt	5%	nt	nt	-1%	nt

Screens from PubChem.
